Source: PubChem (National Center for Advancing Translational Sciences (NCATS))
CBFb RUNX1 block: inhibitors of human CBF-beta and RUNX1 interaction; Q01196+Q13951; AlphaScreen CBFb-His/RUNX1-biotin binding, biochemical; Potency, µM (doses to about 59.8 µM), for inactives: top-dose activity, negative = inhibition, actives largely listed as inhibitors; 230,000 tested, under 10 active; AID 1477; also: % of control where 0% means no effect
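Bead-based AlphaScreen assay; binding partners His-tagged CBF-beta and biotinylated RUNX1 at 30 nM each. Compound exposure 15 min after a 20-min protein preincubation; bead step 90 min; all steps at room temperature.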
CtBP-E1A blk: blocks the CtBP interaction with E1A. 340,000 compounds, 0.49% hits. activity change, % (concentration not given with the values). AID 651724. AlphaScreen GST-E1A/His-CtBP binding, 1536-well; stronger effect = lower value; in the data active = activity change below about -65%; inconclusive = mostly about -30% to -63%; also: % is scaled to controls: 0 for no effect and ±100 for the full control effect
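Homogeneous bead-based format: GST-tagged E1A captured on glutathione donor beads, His-tagged CtBP on nickel acceptor beads; compounds precede bead addition by 2 h at 37 °C.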
MBNL1-CUG inh: inhibitors of human MBNL1 binding to CUG repeat RNA; AID 2675; TR-FRET MBNL1-His/biotin-(CUG)12 binding, 665/545 ratio; Potency, µM (top dose mostly 57.5 µM), for the others: at the highest dose activity change, negative = inhibition, hits mostly inhibitors; Q9NR56; 280,000 compounds, 0.036% hits; active = well fitted inhibition curve with a large enough effect in the signal ratio, with a control signal flat, not every such curve was filed as active; inconclusive = small, poorly fitted or top-dose-only effect, or effect the other way, or a change in a side signal; inactive = no such curve, though single readings can be large or run the other way; the % refers to the signal ratio; also: potency is read from the fitted curve at half-maximal effect; % is scaled to controls: 0 for no effect and ±100 for the full control effect
Target sequence (Q9NR56 whole entry, looked up): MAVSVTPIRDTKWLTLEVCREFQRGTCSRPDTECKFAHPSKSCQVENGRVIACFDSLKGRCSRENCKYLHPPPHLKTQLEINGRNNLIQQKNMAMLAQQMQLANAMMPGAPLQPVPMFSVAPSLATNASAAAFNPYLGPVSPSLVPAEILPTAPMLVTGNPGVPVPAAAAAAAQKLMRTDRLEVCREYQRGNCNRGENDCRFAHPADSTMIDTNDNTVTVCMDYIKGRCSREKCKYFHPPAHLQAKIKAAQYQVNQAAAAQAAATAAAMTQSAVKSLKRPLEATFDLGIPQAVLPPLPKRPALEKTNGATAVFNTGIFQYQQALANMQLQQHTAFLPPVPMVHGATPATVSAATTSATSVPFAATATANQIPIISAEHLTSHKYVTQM
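Compound titration spanned 92 nM–58 uM against the MBNL1-His/biotin-(CUG)12 complex. After 60 min at room temperature with 5 nM streptavidin-XL665 and 0.055 ng/ul terbium anti-His, ratiometric 665/545 nm emission (Ex 340 nm) normalized to controls.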
Eya2 phos inh: Eya2 (human) phosphatase inhibition; recombinant Eya2, OMFP fluorescence dephosphorylation (OMFP is methylfluorescein phosphate); Potency, µM (top dose mostly 76.9 µM), for the others: at the top dose activity, negative = inhibition, usual class: inhibitors; O00167; 330,000 compounds, 0.006% hits; also: potency is read from the fitted curve at half-maximal effect; % is scaled to controls: 0 for no effect and ±100 for the full control effect
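Eya2 protein (added as 0.2 uM solution) was preincubated with compound for 10 min at ambient temperature in 50 mM HEPES pH 7.5, 50 mM NaCl, 5 uM MgCl2, 0.05% BSA, 1 mM DTT. OMFP (added at 50 uM) then reacted 10 min; fluorescence read at 485/525 nm.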
Six1-Eya2 inh: Six1/Eya2 interaction inhibition | Q15475+O00167 | AlphaScreen GST-Six1/His-Eya2 binding, biochemical; stronger effect = lower value | activity change, % (concentration not given with the values) | 360,000 compounds, 0.56% hits; in the data active = activity change below about -65%; inconclusive = mostly about -30% to -63%; also: % is scaled to controls: 0 for no effect and ±100 for the full control effect
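GST-Six1 + His-Eya2 (5X stock: 250/500 nM); Tris pH 8.0, 300 mM NaCl, 0.05% BSA, 0.02% Tween 20; GSH donor/Ni acceptor beads; 1 h 37 °C dark; AlphaScreen readout.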
L3MBTL1 block: L3MBTL1 (human) inhibition | AID 485360 | 230,000 compounds, 0.66% hits | AlphaScreen L3MBTL1–H3K9me1 peptide binding | Potency, µM (top dose mostly 57.1 µM), without a hit: at the top dose activity, negative = inhibition, hits mostly inhibitors; also: potency is read from the fitted curve at half-maximal effect; % is scaled to controls: 0 for no effect and ±100 for the full control effect; nearly all actives have a fitted effect of over 60% in size
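Read-out is AlphaScreen signal from streptavidin donor and nickel chelate acceptor beads (10 ug/mL final each) bridging L3MBTL1 (50 nM) and biotinylated K9-monomethylated H3(1-15) peptide (75 nM), after 30 min compound exposure at room temperature.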
* marks the source's active call; other numbers are inactive results; ? = inconclusive; / = no result given; ! = not confirmed by another sample; [ ] = dose if it differs, or a comment. The list is not random: actives were taken first. Their share in the collection is about 0.89%. Unless noted, calls follow the shape of the dose curve; as a rule, active = well fitted curve in the direction sought with a large enough effect; inconclusive = small, poorly fitted or top-dose-only effect, or another doubt; inactive = no such curve, though single readings can be large; an effect the other way counts as inactive or inconclusive.

SMILES	CBFb RUNX1 block	CtBP-E1A blk	MBNL1-CUG inh	Eya2 phos inh	Six1-Eya2 inh	L3MBTL1 block
COC(=O)C[C@H]1c2ccccc2[C@H]2C(=C[C@@H](C)[C@H]3C(=O)N(O)C(=O)[C@H]32)N1C(=O)OC	-0.7%[13.1 µM]	/	/	/	/	/
CC(C)(C)S(=O)(=O)N1C[C@H]2CC/C=C\C/C(c3ccccc3)=C\2[C@@H]1CCO	/	1.0	/	/	2.6	/
COc1ccc2[nH]c(C(=O)N/N=C/c3ccc(O)cc3O)cc2c1	/	/	8.1%	0.2%	-80.2*	/
O=C(CSc1nnc(-c2ccc(C(F)(F)F)cn2)o1)Nc1cccc(Cl)c1	0.5%	?	0.2%	-4.2%	-71.1*	-10.9%
CCOC(=O)CN(C(=O)CSc1nnc2c(n1)[nH]c1ccc(F)cc12)c1ccccc1	-3.5%	-69.5*	?	-11.6%	-65.8*	6.5%
COc1ccccc1OCC(=O)N/N=C/c1cccc2cccnc12	/	-86.1*	?	-18.2%	-74.4*	/
Clc1cccc(CNCCCSc2ncccn2)c1	/	1.2	-8.4%	2.6%	3.1	0.2%
O=C(Nc1ccccc1)c1cc(C2CCCCN2S(=O)(=O)Cc2cccc(C(F)(F)F)c2)on1 (stereo not drawn)	/	0.9	/	/	4.0	/
Cn1ccnc1SCc1ccc([N+](=O)[O-])cc1	1.9%	1.2	?	3.0%	-2.0	-0.6%
O=C(Cc1ccccc1)Nc1ncccc1Cl	/	-7.5	/	/	3.4	/
O=C(N/N=C/c1cccc2cccnc12)c1ccccc1O	?	/	?	5.1%	-92.0*	6.31µM*
O=C(CN1C(=O)/C(=C\c2ccco2)SC1=S)Nc1ccc(O)cc1C(=O)O	/	/	?	3.2%	?	/
O=C(N/N=C/c1ccccc1)c1cc(=O)[nH]c2ccccc12	-7.1%	5.4	7.2%	5.7%	1.9	-3.7%
CC1CCN(C(=O)COC(=O)/C=C/c2ccc([N+](=O)[O-])cc2)CC1	/	?	/	11.5%	-6.6	-3.2%
Cc1cc(/C=C(/C#N)c2nc3ccccc3[nH]2)c(C)n1-c1ccccc1C(=O)O	3.9%	0.0	?	-1.1%	?	/
O=c1cc(-c2ccccc2)oc2cc(O)c(O)cc12	-19.1%	/	/	/	/	/
O=Cc1ccc(O)c2ncccc12	/	-67.4*	24.3%	2.5%	-73.6*	3.98µM*
O=c1nc2s/c(=C\c3ccco3)c(=O)n2nc1Cc1ccc(F)cc1	/	-79.5*	23.4%	6.7%	-80.7*	/
COc1cccc(Nc2nc(-c3sc(C)nc3C)cs2)c1	/	/	19.7%	-18.6%	-12.5	-4.2%
Cc1c(O)ccc(/C=N/Nc2nc(-c3cccnc3)nc3ccccc23)c1O	-26.9%	/	/	4.2%	-68.1*	-14.6%
COc1ccc(/C(C)=N/Nc2ccc(F)cc2F)c(O)c1	?	-72.8*	-0.4%	-2.0%	1.4	24.3%
COc1ccc(OC)c(/C=C/C(=O)OCC(=O)N2C(C)CCCC2C)c1 (stereo not drawn)	/	-94.4*	/	-5.1%	-66.7*	-4.8%
COc1cccc(CNS(=O)(=O)c2ccc3c(c2)oc(=O)n3C)c1	/	-2.6	0.9%	-5.2%	8.8	/
Nc1c(Cl)ncnc1N/N=C/c1ccccn1	?	-86.3*	?	-5.2%	-87.0*	7.94µM*
C=CCSC1=N/C(=C\C=C\c2ccco2)C(=O)S1	/	2.6	1.0%	0.5%	-0.7	2.82µM*
SMILES	CBFb RUNX1 block	CtBP-E1A blk	MBNL1-CUG inh	Eya2 phos inh	Six1-Eya2 inh	L3MBTL1 block
O=C1c2cccc3c2N(CCC3)C(=O)C1(F)c1ccccc1 (stereo not drawn)	/	-13.3	/	/	6.8	/
COc1ccc2c(c1)O/C(=C\c1sccc1C)C2=O	1.4%	-9.9	13.1%	11.8%	0.3	5.6%
O=C(CN1CC(=O)Oc2ccccc21)OCC(=O)c1ccc(Br)cc1	/	-86.7*	/	/	-90.7*	/
CCc1nc2ccc(C(=O)NCCOc3ccc(OC)cc3)cn2c1N(C)CCCc1ccccc1	/	-28.7	/	/	-10.4	/
O=C(O)c1ccc(/C=N/NC(=O)c2cc3ccccc3cc2O)cc1	/	-7.3	/	5.2%	-4.2	31.6µM*
N#Cc1c(-c2ccco2)cc(-c2ccccc2)[nH]c1=O	?	-2.4	?	-6.3%	0.3	/
CC(=NNC(=S)N1CC2CCC(CC2)C1)c1ccncn1	/	-96.0*	/	/	?	/
Cc1n[nH]c(=O)nc1N/N=C/c1ccco1	-22.5%	?	?	-19.5%	-68.0*	/
O=C(CSc1ccc(-c2ccccn2)nn1)NC1CCCCC1	/	-72.1*	0.8%	0.4%	-89.9*	/
CCOC(=O)c1cnc(-n2nc(C)cc2C)nc1Nc1ccc(C)cc1	7.8%	-17.3	-3.9%	-8.3%	3.8	-4.6%
Nc1c(S(=O)(=O)O)cc(NC(=O)c2ccccc2)c2c1C(=O)c1ccccc1C2=O	/	/	?	0.3%	-70.6*	/
NC(=S)N=Nc1c(O)[nH]c2ccccc12	-7.3%	?	?	-2.0%	?	-4.3%
NC(c1csc(Nc2nncc3ccccc23)n1)c1ccccc1Cl (stereo not drawn)	/	-3.5	/	/	-2.2	/
N#Cc1c(SCC(=O)Nc2nncs2)sc2c(O)cc(=O)[nH]c12	/	-82.4*	?	1.4%	?	/
N#Cc1cc([N+](=O)[O-])ccc1NC(=O)CSc1n[nH]c(=O)[nH]c1=O	/	-7.2	/	-0.9%	-6.0	5.5%
CN(C)c1ccc(CN2CCC(C(=O)NC(c3ccc(F)cc3)c3ccc4ccccc4n3)CC2)cc1 (stereo not drawn)	/	?	/	/	-65.7*	/
O=C(N/N=C/c1ccccn1)c1ccncc1	/	/	16.3%	-0.2%	-75.0*	/
CC(C)[C@H](NS(=O)(=O)c1ccccc1)C(=O)Nc1ccccc1N1CCOCC1	/	24.5	/	-20.7%	-1.4	1.9%
CCOc1cc(/C=N/NC(=O)CN(CCc2ccccc2)S(=O)(=O)c2ccc(NC(C)=O)cc2)ccc1O	-6.1%	-0.4	/	-9.8%	-75.4*	-10.3%
N=C(N)SCc1nc2ccccc2c(=O)n1-c1ccccc1	-1.1%	-82.7*!	2.6%	-9.9%	-81.8*!	9.5%
